Compound activity from PubChem BioAssay.
A selection: hits, their analogues and other compounds. The true share with any hit is near 21%.
Shiga toxin inh – A qHTS for Small Molecule Inhibitors of Shiga Toxin; inhibition, % at 38.7 µM; AID 2315, 2010; hit rate 9.2% among 290,000; Vero cells, Shiga toxin protein synthesis inhibition reporter; in the data active = inhibition mostly above about 28%, no sharp cut-off; inactive = mostly below about 43%; also: 0% is about no effect
NS1 inh – qHTS Assay for Inhibitors of Influenza NS1 Protein Function | Potency, µM (highest dose often 46.1 µM), for inactives: top-dose activity, positive = more growth | hit rate 0.4% among 270,000 | AID 2326, 2010; calls by dose curve; also: potency is read from the fitted curve at half-maximal effect; actives are rising curves; nearly all actives have a fitted effect of over 50% in size
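Read-out: OD600 growth recovery of NS1-expressing budding yeast. Cells grown overnight at 30C in -URA glucose medium, washed, resuspended and diluted 1:100 in 2% galactose assay medium, pH 6.0. Same strain lacking NS1 served as positive control.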
SARS PLpro yeast – qHTS of Yeast-based Assay for SARS-CoV PLP; Potency, µM (titrated, usually from 32.9 µM), without a hit: top-dose activity, positive = growth rescue, hits mostly activators; hit rate 0.19% among 330,000; AID 485353, 2010; S. cerevisiae expressing SARS-CoV PLpro, growth rescue; calls by dose curve; also: potency is read from the fitted curve at half-maximal effect; 0% is about no effect; nearly all actives have a fitted effect of over 55% in size
Cycloheximide cs – Cycloheximide Counterscreen for Small Molecule Inhibitors of Shiga Toxin | max response, % | cell reporter, cycloheximide protein synthesis inhibition counterscreen | hit rate 12% among 300,000; in the data active = max response mostly above about 13%, no sharp cut-off; inactive = mostly below about 14%; also: read at 38.3 µM for the half of the compounds with a filed dose; 0% is about no effect
Pf growth 96h – Primary qHTS for delayed death inhibitors of the malarial parasite plastid, 96 hour incubation. P. falciparum luciferase reporter growth, 96 h. Potency, µM (titrated, usually from 28.7 µM), for inactives: at the top dose activity change, negative = inhibition, usual class: inhibitors. hit rate 6.9% among 320,000. AID 504834, 2011; also: potency is read from the fitted curve at half-maximal effect; % is scaled to controls: 0 for no effect and ±100 for the full control effect
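P. falciparum expressing integrated firefly luciferase, in erythrocytes at 2% hematocrit, 0.05% parasitemia, incubated with compounds 96 h at 37 C, 5% CO2. Growth inhibition read as loss of luminescence; two-generation exposure targets delayed-death apicoplast inhibitors.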
Pf growth 48h – Primary qHTS for delayed death inhibitors of the malarial parasite plastid, 48 hour incubation | Potency, µM (titrated, usually from 28.7 µM), for inactives: at the highest dose activity change, negative = inhibition, most hits filed as inhibitors | P. falciparum luciferase growth in erythrocytes, 48 h | AID 504832, 2011 | hit rate 5.9% among 310,000; also: potency is read from the fitted curve at half-maximal effect; % is scaled to controls: 0 for no effect and ±100 for the full control effect
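A one-generation exposure of luciferase-tagged malaria parasites in RPMI 1640/Albumax erythrocyte culture, 37 C and 5% CO2. Inhibition is inferred from decreased luminescence after adding detection reagent.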
An asterisk follows results filed as active; i = inactive; u = inconclusive; x = no result given; + = active, no number; [ ] = another dose, or the depositor's remark. Unless noted, calls follow the shape of the dose curve; as a rule, active = well fitted inhibition curve with a large enough effect; inconclusive = small, poorly fitted or top-dose-only effect, or another doubt; inactive = no such curve, though single readings can be large or run the other way.

SMILES	Shiga toxin inh	NS1 inh	SARS PLpro yeast	Cycloheximide cs	Pf growth 96h	Pf growth 48h
C[C@H]1CCC(=O)N(CCSc2ccc(Br)cc2)CC1	x	x	3.9%	x	56.2%	43.8%
Cc1cccc(-c2ocnc2C(=O)N2CCN(C(=O)c3cccs3)CC2)c1	-2.3	u	1.3%	-1.6	2.1%	23.1%
CCC1(C)Cc2c(sc3nc(SCC(=O)O)[nH]c(=O)c23)CO1 (stereo not given)	11.0	9.9%	0.9%	-3.6	8.28µM*	18.8%
Nc1nc(-c2cc(-c3ccccc3)no2)cs1	68.8*	-110.6%	-11.1%	32.3*	309.2%	-10.9%
COc1cc2c(cc1OC)C1OC(c3ccsc3)(C2)Oc2cc(C)oc(=O)c21 (stereo not given)	i	21.8%	3.3%[6.58 µM]	-1.2	1.69µM*	u
CCOC(=O)c1cc(-c2ccncc2)nc2c1c(C)nn2C	15.8	-70.0%	-15.0%	6.9	3.29µM*	x
CCOc1ccccc1CNC(=O)c1ccc2nc(N3CCOCC3)sc2c1	-7.3	-12.5%	2.3%	0.8	50.4%	u
Nc1ncnc(Sc2ccc(Cl)cc2)c1[N+](=O)[O-]	-4.2	1.9%	4.8%	-4.7	25.1%	u
O=C(/C=C/c1ccccc1Cl)NNC(=O)c1ccncc1	x	x	-1.0%	x	31.0%	32.5%
Cc1cc(C=C2C(=O)NC(=O)NC2=O)c(C)n1-c1ccc2c(c1)OCO2	-5.2	18.7%	5.7%	-2.9	u	8.9%
CCOc1ccc(-n2c(N)c(C(=O)NCc3ccco3)c3nc4ccccc4nc32)cc1	-2.5	7.7%	-1.7%	-3.1	-60.5%	x
CN(C)/C=N/c1c(C#N)cnn1-c1nc2ccccc2s1	86.5*	-8.6%	5.5%	44.5*	-2.8%	82.0%
COc1ccc(NC(=O)CC2(CC(=O)O)CCCC2)cn1	-7.2	x	-2.1%	-0.9	-0.6%	13.4%
O=C(NCCN1CCN(C(=O)NC2CCCCC2)CC1)NC1CCCCC1	14.2	-7.1%	-2.0%	1.2	13.1µM*	23.7%
C=CCNC(=O)c1cnn(-c2ccccc2)c1-c1ccccc1	17.3	0.9%	13.3%	-3.4	u	6.5%
Cc1cc(C)c2nc3sc(C(=O)N4CCOCC4)c(N)c3cc2c1	100.9*	3.0%	-0.5%	28.6*	i	247.7%
Cc1ccccc1OCCOc1ccccc1C=C(C#N)C#N	35.5*	-22.6%	-25.5%	28.2*	161.3%	13.9%
CCCCn1c(N)c(C(=O)NCCN2CCOCC2)c2nc3ccccc3nc21	-12.9	-14.7%	0.1%	-1.8	8.4%	u
COc1ccc(NC(=O)Nc2ccc(Cc3ccncc3)cc2)cc1OC	6.7	20.4%	1.7%	16.2	5.22µM*	u
O=S(=O)(Nc1ccc2c(c1)nc1n2CCN(Cc2ccccc2)C1)c1ccc(F)cc1	-13.1	14.6%	-3.1%	-5.3	-15.9%	11.7µM*
OCCC1CN(Cc2ccc3nsnc3c2)CCN1CCc1ccccc1 (stereo not given)	-7.4	-3.5%	0.1%	-2.3	11.7µM*	-4.9%
CCOc1ccc(CN(C)c2nc(-c3cccnc3)nc3ccccc23)cc1OC	-6.5	-43.6%	-50.3%	-0.4	u	11.7µM*
COC(=O)CN(c1ccccn1)S(=O)(=O)c1ccccc1	28.1	-11.1%	1.6%	-0.5	2.33µM*	22.8%
CC(C(=O)N1CCOCC1)N1C(=O)c2cccc3cccc(c23)C1=O (stereo not given)	19.8	5.5%	-0.5%	-0.5	-2.4%	4.3%
COc1ccc(NC(=O)C2=NN(c3ccccc3)C(=O)CC2)cn1	x	x	-4.6%	x	17.6%	0.4%
SMILES	Shiga toxin inh	NS1 inh	SARS PLpro yeast	Cycloheximide cs	Pf growth 96h	Pf growth 48h
C[C@]12CC(O)C3C(CCC4=CC(=O)CC[C@@]43C)C1CCC2c1csc(-c2ccccc2)n1 (stereo not given in full)	-7.0	6.5%	1.3%	-5.7	u	5.22µM*
CN(CC(=O)N1CCOCC1)S(=O)(=O)c1cc(Cl)ccc1Cl	-4.6	u	0.5%	5.1	103.3%	8.7%
Cc1ccc(S(=O)(=O)N2CCOCC2)cc1NC(=O)CSc1nc2ccccc2c(=O)n1Cc1ccccc1	-13.1	u	u	-5.0	5.22µM*	u
CCOCC(=O)Nc1cc(-c2cn3cccnc3n2)ccc1C	-5.7	-7.9%	3.5%	6.2	24.4%	24.3%
COc1ccc2cc(C(=O)N3CCN(Cc4ccc5c(c4)OCO5)CC3)[nH]c2c1	-1.0	16.1%	4.9%	5.5	13.1µM*	10.3%
COc1ccc(C(=O)CSc2ccc(-c3ccccc3)nn2)cc1	23.0	-14.7%	-15.4%	6.5	u	0.4%
